{"source": "PubChem BioAssay AID1259343", "about": "(VanderVen Lab, College of Veterinary Medicine, Cornell …, 2017)", "note": "The whole screen tested about 6,200 compounds, of which about 2,900 (47%) were called active. Cut-off read from the data, not from the text of the source: active = inhibition above about 50%; inactive = the rest. The set was probably picked from earlier hits. The list shows a part of the results."}
{"experiment": "Mycobacterium tuberculosis growth inhibition, primary screen (AID 1259343)", "conditions": "inhibition: at 10 µM, active compounds read high; outcome: 10 uM"}
{"smiles": "COc1ccc(CC(N)c2csc(Nc3cccc(OC)n3)n2)cc1", "note": "(stereo not given)", "inhibition": "85.1% (active)"}
{"smiles": "Cc1ccc(-c2csc(NC(=O)c3c(C)noc3C)n2)s1", "inhibition": "24.1% (inactive)"}
{"smiles": "Nc1ccc(C(=O)Oc2ccccc2)c(O)c1", "inhibition": "98.9% (active)"}
{"smiles": "COc1cccc(-c2ccc(NC(=O)C3CCCN(Cc4cccc(O)c4)C3)cc2)c1", "note": "(stereo not given)", "inhibition": "70.1% (active)"}
{"smiles": "COc1cccc(-c2coc3c(C)c4oc(=O)c(CCC(=O)O)c(C)c4cc23)c1", "inhibition": "47% (inactive)"}
{"smiles": "O=C(Nc1cccc(N2CCOC2=O)c1)C1CC(c2ccccc2)=NO1", "note": "(stereo not given)", "inhibition": "83.1% (active)"}
{"smiles": "O=C(NCCc1ccc(Cl)cc1Cl)c1cn[nH]c1", "inhibition": "91.4% (active)"}
{"smiles": "COc1ccc(-c2csc(C(C#N)C(=O)CC3C=CCC3)n2)cc1", "note": "(stereo not given)", "inhibition": "79.7% (active)"}
{"smiles": "COc1ccc(NCC(=O)NCC(F)(F)F)cc1Cl", "inhibition": "95.5% (active)"}
{"smiles": "O=C(Nc1ncc(Cl)s1)c1ccc(Cl)cn1", "inhibition": "81.3% (active)"}
{"smiles": "Cc1cc2cccc(C(=O)N3CCN4CCN(C)C(=O)C4C3)c2o1", "note": "(stereo not given)", "inhibition": "0.8% (inactive)"}
{"smiles": "COc1cccc(C=NNc2nc(-c3ccccc3)c(C)s2)c1OC", "inhibition": "91.8% (active)"}
{"smiles": "Cn1nnc2c(=O)n(Cc3ccc(C(F)(F)F)cc3)cnc21", "inhibition": "45.7% (inactive)"}
{"smiles": "Cc1[nH]c2ccccc2c1N=Nc1cccc2ccccc12", "inhibition": "-9.25% (inactive)"}
{"smiles": "Cc1ccc(/C=N\\Nc2nc(-c3ccc4c(c3)OCCO4)cs2)cc1", "inhibition": "-51.4% (inactive)"}
{"smiles": "O=C(Nc1ccc(Oc2cccnc2)cc1)C1CCN(C/C=C/c2ccccc2)CC1", "inhibition": "28.8% (inactive)"}
{"smiles": "O=C(COC(=O)c1ccco1)Nc1ccc2ccccc2c1", "inhibition": "39.6% (inactive)"}
{"smiles": "CC1CCc2c(nc3sc4c(c3c2N)CCCC4)C1", "note": "(stereo not given)", "inhibition": "32.6% (inactive)"}
{"smiles": "COc1ccccc1C(=O)Nc1nnc(CC(C)C)s1", "inhibition": "21.6% (inactive)"}
{"smiles": "COc1ccccc1/C=C/CN1CCCC(CCC(=O)Nc2cc(Cl)ccc2OC)C1", "note": "(stereo not given)", "inhibition": "14.3% (inactive)"}
{"smiles": "COc1ccc(OCc2nc(CSCc3ccc(F)cc3)cs2)cc1", "inhibition": "50.8% (active)"}
{"smiles": "NC(=O)C1CCN(c2nc3cc(C(F)(F)F)ccc3s2)C1", "note": "(stereo not given)", "inhibition": "34.5% (inactive)"}
{"smiles": "O=C(c1cc(COc2ccc3c(c2)CCCC3)on1)N1CCCN(c2ncccn2)CC1", "inhibition": "71.4% (active)"}
{"smiles": "Cc1cc(=O)[nH]c(-n2nc(C)cc2NC(=O)C(C)Oc2ccccc2)n1", "note": "(stereo not given)", "inhibition": "99.8% (active)"}
{"smiles": "COc1ccc(C)cc1NC(=O)N1CCN(CCCOC(c2ccc(Cl)cc2)c2ccc(Cl)cc2)CC1", "inhibition": "-0.67% (inactive)"}
{"smiles": "CC1CCN(S(=O)(=O)N2CC=C(c3c[nH]c4ccccc34)CC2)CC1", "inhibition": "29.2% (inactive)"}
{"smiles": "CC(NC(=O)c1cc(Cl)ccn1)c1cccc(OC(F)F)c1", "note": "(stereo not given)", "inhibition": "70.3% (active)"}
{"smiles": "CCc1c(C)nc(-c2ccc(C(F)(F)F)cc2)nc1N1CCNCC1", "inhibition": "61.7% (active)"}
{"smiles": "CCCc1cc(=O)[nH]c(-n2nc(C)cc2NC(=O)c2cccs2)n1", "inhibition": "100% (active)"}
{"smiles": "c1ccc(OCc2noc(COc3ccc4ncccc4c3)n2)cc1", "inhibition": "64.9% (active)"}
{"smiles": "O=C(NCC(=O)N1CCCCC1)c1sc2ccccc2c1Cl", "inhibition": "70.3% (active)"}
{"smiles": "COc1ccc(CNC(=O)c2ccc(-c3cccc(Cl)c3)s2)cc1", "inhibition": "54.9% (active)"}
{"smiles": "Cc1csc2nc(O)c(C(=O)NCc3ccc(F)cc3)c(=O)n12", "inhibition": "74.4% (active)"}
{"smiles": "OC(CN1CCOCC1)Cn1c2ccc(Br)cc2c2cc(Br)ccc21", "note": "(stereo not given)", "inhibition": "86.8% (active)"}
{"smiles": "Cc1n[nH]c(C)c1N=Nc1ccc(Br)cc1", "inhibition": "104% (active)"}
{"smiles": "CCNc1nc(C(=O)N2CC3CCCC3C2)cs1", "note": "(stereo not given)", "inhibition": "27.6% (inactive)"}
{"smiles": "Cc1cn2c3c(=O)n(CC(=O)C(C)(C)C)c(=O)n(C)c3nc2n1C1CCCC1", "inhibition": "-30.1% (inactive)"}
{"smiles": "COc1ccc(-c2nc(-c3ccccc3F)cs2)cc1OC", "inhibition": "12.5% (inactive)"}
{"smiles": "CN1CCC(CNc2ccc3ncc(-c4cccc(OC(F)(F)F)c4)n3n2)CC1", "inhibition": "44.6% (inactive)"}
{"smiles": "COc1cccc(-c2cc(C(=O)O)nc3cc(-c4ccc(Cl)cc4)nn23)c1", "inhibition": "59.4% (active)"}
{"smiles": "CC1CC(=O)NN1C(=O)/C=C/c1cn(-c2ccccc2)nc1-c1ccccc1", "note": "(stereo not given)", "inhibition": "38.7% (inactive)"}
{"smiles": "O=C(Nc1ccc(I)cc1)Nc1ccc(Cl)c(Cl)c1", "inhibition": "-0.68% (inactive)"}
{"smiles": "CCc1cc(=O)[nH]c(-n2nc(C)cc2NC(=O)C(c2ccccc2)c2ccccc2)n1", "inhibition": "100% (active)"}
{"smiles": "CC(Sc1ncnc2c1nnn2-c1ccc(F)cc1)c1ccccc1", "note": "(stereo not given)", "inhibition": "82.1% (active)"}
{"smiles": "NC(N)=NN=Cc1ccc(-c2ccccc2)cc1", "inhibition": "38.6% (inactive)"}
{"smiles": "O=C(C1=C2SC=C(c3ccc(Br)cc3)N2CC1)c1ccc2c(c1)OCO2", "inhibition": "-40.9% (inactive)"}
{"smiles": "Cn1nnnc1SCc1ccc(Cl)c(Cl)c1", "inhibition": "37.6% (inactive)"}
{"smiles": "Cc1ccc(C2(O)CCN(c3noc(-c4ccccc4)n3)CC2)nc1", "inhibition": "16.2% (inactive)"}
{"smiles": "CC1=C(C)C(=O)C(CCCCC#CCCCC#CCO)=C(C)C1=O", "inhibition": "84.5% (active)"}
{"smiles": "C=CCn1c(SCC(=O)NC(=O)NC)nnc1-c1ccncc1", "inhibition": "-1.24% (inactive)"}
{"smiles": "O=C(Nc1ccc(CNS(=O)(=O)c2c(Cl)cccc2Cl)cc1)C1CC1", "inhibition": "27.6% (inactive)"}
{"smiles": "CCCCc1ccc(N=Cc2c(C)c(C#N)c(=O)n(CCCC)c2O)cc1", "inhibition": "4.37% (inactive)"}
{"smiles": "O=c1[nH]c(O)c(N=Nc2ccc(SC(F)F)cc2)c(=O)[nH]1", "inhibition": "84% (active)"}
{"smiles": "COc1cc(C=NN=c2sc3ccccc3n2C)cc(OC)c1O", "inhibition": "68.8% (active)"}
{"smiles": "O=C1NC(=S)SC1=Cc1ccccc1OCc1ccccc1", "inhibition": "102% (active)"}
{"smiles": "Cc1ccc(-n2cc(O)nn2)cc1", "inhibition": "94% (active)"}
{"smiles": "CCOC(=O)c1ccc(N=Cc2c(O)c([N+](=O)[O-])cc3oc4c(c23)CCCC4)cc1", "inhibition": "97.7% (active)"}
{"smiles": "O=C1c2ccccc2C(=O)N1CCCCNc1ccc(F)cc1F", "inhibition": "49.6% (inactive)"}
{"smiles": "Cc1cc(C(=O)NCCc2ccc(Cl)cc2)c(C)o1", "inhibition": "88.2% (active)"}
{"smiles": "Cc1csc2cc(C(=O)NC3CC(C)CC(C)(C)C3)cnc12", "note": "(stereo not given)", "inhibition": "41% (inactive)"}
{"smiles": "OCC1(Cc2ccccc2)CCCN(c2ccc(-c3ccccc3)nn2)C1", "note": "(stereo not given)", "inhibition": "23.4% (inactive)"}
{"smiles": "Cc1ccc(C=NNC(=S)NCCCN2CCOCC2)s1", "inhibition": "102% (active)"}
{"smiles": "CCc1ccc(NC(=O)CCn2cnc3c([nH]c4ccccc43)c2=O)cc1", "inhibition": "95.4% (active)"}
{"smiles": "Cc1ccc(-c2nnc(SCc3c(C)noc3C)o2)cc1", "inhibition": "79% (active)"}
{"smiles": "CCc1nc2sc3c(NCC4CCCO4)ncnc3c2c2c1CCCC2", "note": "(stereo not given)", "inhibition": "57.2% (active)"}
{"smiles": "CC(CC(=O)Nc1ccccc1-c1nn[nH]n1)CC(C)(C)C", "note": "(stereo not given)", "inhibition": "-15.1% (inactive)"}
{"smiles": "COc1cccc(CC(=O)N2CCOC(COc3ccc(F)cc3)C2)c1", "note": "(stereo not given)", "inhibition": "24% (inactive)"}
{"smiles": "Cc1cc(NC(=O)C2CCC2)n(-c2ccc(C(F)(F)F)cn2)n1", "inhibition": "79.6% (active)"}
{"smiles": "Cc1ccc(N=C2NN=C(c3cc(F)ccc3F)CS2)c(C)c1", "inhibition": "31.9% (inactive)"}
{"smiles": "Clc1ccc(-c2csc(-c3cnccn3)n2)s1", "inhibition": "17.5% (inactive)"}
{"smiles": "COC(=O)C1CCN(C(=O)COc2ccc3ccccc3c2Br)CC1", "inhibition": "-1.48% (inactive)"}
{"smiles": "Cc1ccc(C)c(OCCN(C)Cc2nc3ccccc3n2C)c1", "inhibition": "83.1% (active)"}
{"smiles": "Fc1ccccc1OCC1CCCN(Cc2nc(CC3CC3)no2)C1", "note": "(stereo not given)", "inhibition": "19.6% (inactive)"}
{"smiles": "Cc1ccc(-c2csc(-c3ccc(O)cc3)n2)s1", "inhibition": "11.1% (inactive)"}
{"smiles": "CC1CCN(C(=O)Nc2ccc(Br)cc2)CC1", "inhibition": "30.1% (inactive)"}
{"smiles": "COCc1nc(N2CCNCC2)c2c3c(sc2n1)CCCC3", "inhibition": "94.1% (active)"}
{"smiles": "N#Cc1ccc(C=Nn2c(-c3ccc(F)cc3)csc2=Nc2cccnc2)cc1", "inhibition": "97.7% (active)"}
{"smiles": "OCc1ccc(Oc2ccc(Br)cc2)c(F)c1", "inhibition": "94.1% (active)"}
{"smiles": "c1nc(NN=C2C3CC4CC(C3)CC2C4)c2c3c(sc2n1)CCC3", "inhibition": "100% (active)"}
{"smiles": "CC(C)=CCc1c(O)ccc(C(=O)Cc2ccccc2)c1O", "inhibition": "59.8% (active)"}
{"smiles": "CCc1ccc(C(=O)NCc2ccc(C#N)cc2)o1", "inhibition": "12.2% (inactive)"}
{"smiles": "O=C1OCC(CO)(CO)N=C1NNc1ccc(Cl)cc1", "inhibition": "81.8% (active)"}
{"smiles": "CC(=O)Nc1ccc(C(=O)NC2CCC3CCCCC3C2)cc1", "note": "(stereo not given)", "inhibition": "-37.5% (inactive)"}
{"smiles": "CCCC(=O)NC(=S)Nc1ccc2nn(-c3ccccc3)nc2c1", "inhibition": "79.1% (active)"}
{"smiles": "COc1ccc(/C=N\\Nc2nc(-c3ccc4c(c3)OCCO4)cs2)cc1OC", "inhibition": "85.6% (active)"}
{"smiles": "FC(F)Oc1ccc(NC(=S)Nc2ccc3cn[nH]c3c2)cc1", "inhibition": "-5.27% (inactive)"}
{"smiles": "COc1ccc(S(=O)(=O)N2CC3(C)CC2CC(C)(C)C3)cc1", "note": "(stereo not given)", "inhibition": "24.4% (inactive)"}
{"smiles": "CCOC(=O)C(C)Sc1ncnc2c1nnn2-c1ccc(OC)cc1", "note": "(stereo not given)", "inhibition": "75.5% (active)"}
{"smiles": "Cn1c(COc2cccc3ccccc23)nc2ccccc21", "inhibition": "-3.53% (inactive)"}
{"smiles": "CCCCn1c(O)c(C=Nc2cccc(C)c2)c(C)c(C#N)c1=O", "inhibition": "-35.7% (inactive)"}
{"smiles": "Cc1cccc(C)c1OCc1cc(C(=O)N2CCCC(c3ccccc3)C2)no1", "note": "(stereo not given)", "inhibition": "47.2% (inactive)"}
{"smiles": "CCOc1ccc(OCCCCOc2ccc(F)cc2)cc1", "inhibition": "8.32% (inactive)"}
{"smiles": "Cc1sc(NC(=O)C2CC2)c(C(=O)N2CCc3ccccc32)c1C", "inhibition": "-6.91% (inactive)"}
{"smiles": "CN(Cc1nc(-c2ccc(C(F)(F)F)cc2)no1)CC(O)c1ccccc1", "note": "(stereo not given)", "inhibition": "84.5% (active)"}
{"smiles": "COc1ccc2c(c1)OCC(Cc1ccc(OC)c(OC(C)=O)c1)C2=O", "note": "(stereo not given)", "inhibition": "96.6% (active)"}
{"smiles": "CCN(C(=O)c1cccc(Br)c1C)c1ccccc1", "inhibition": "-6.9% (inactive)"}
{"smiles": "O=c1[nH]c(CN2CCN(c3cc(=O)n4ccccc4n3)CC2)nc2ccccc12", "inhibition": "68.5% (active)"}
{"smiles": "N#CCCSc1nc2ccc([N+](=O)[O-])cc2s1", "inhibition": "52% (active)"}
{"smiles": "COc1ccc(C=CC(=O)c2ccc3ccccc3c2)cc1", "inhibition": "60.1% (active)"}
{"smiles": "CC(=O)NCCC1CCCCN1C(=O)Nc1ccc(Oc2ccccc2)cc1", "note": "(stereo not given)", "inhibition": "83.9% (active)"}
